# Laboratory results from PubChem BioAssay.
# Records with an inconclusive call do not appear. Activity calls are given as the source filed them.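 Rule for the calls, unless noted: active = normalized viability below 100% at a tested concentration; inactive = the rest.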
# Experiments:
# [1] = biological target: ATP-dependent translocase ABCB1 (Homo sapiens) (UniProt P08183); assay: MDR1 (ABCB1) efflux transporter inhibition, cell-based (AID 377; in the data active = fluorescence slope change above about 50%); settings: MDR1-expressing cells, fluorescent substrate accumulation slope; stronger effect = higher value; concentration not given here
# Sequence of ATP-dependent translocase ABCB1 (Homo sapiens) (P08183 whole entry, looked up): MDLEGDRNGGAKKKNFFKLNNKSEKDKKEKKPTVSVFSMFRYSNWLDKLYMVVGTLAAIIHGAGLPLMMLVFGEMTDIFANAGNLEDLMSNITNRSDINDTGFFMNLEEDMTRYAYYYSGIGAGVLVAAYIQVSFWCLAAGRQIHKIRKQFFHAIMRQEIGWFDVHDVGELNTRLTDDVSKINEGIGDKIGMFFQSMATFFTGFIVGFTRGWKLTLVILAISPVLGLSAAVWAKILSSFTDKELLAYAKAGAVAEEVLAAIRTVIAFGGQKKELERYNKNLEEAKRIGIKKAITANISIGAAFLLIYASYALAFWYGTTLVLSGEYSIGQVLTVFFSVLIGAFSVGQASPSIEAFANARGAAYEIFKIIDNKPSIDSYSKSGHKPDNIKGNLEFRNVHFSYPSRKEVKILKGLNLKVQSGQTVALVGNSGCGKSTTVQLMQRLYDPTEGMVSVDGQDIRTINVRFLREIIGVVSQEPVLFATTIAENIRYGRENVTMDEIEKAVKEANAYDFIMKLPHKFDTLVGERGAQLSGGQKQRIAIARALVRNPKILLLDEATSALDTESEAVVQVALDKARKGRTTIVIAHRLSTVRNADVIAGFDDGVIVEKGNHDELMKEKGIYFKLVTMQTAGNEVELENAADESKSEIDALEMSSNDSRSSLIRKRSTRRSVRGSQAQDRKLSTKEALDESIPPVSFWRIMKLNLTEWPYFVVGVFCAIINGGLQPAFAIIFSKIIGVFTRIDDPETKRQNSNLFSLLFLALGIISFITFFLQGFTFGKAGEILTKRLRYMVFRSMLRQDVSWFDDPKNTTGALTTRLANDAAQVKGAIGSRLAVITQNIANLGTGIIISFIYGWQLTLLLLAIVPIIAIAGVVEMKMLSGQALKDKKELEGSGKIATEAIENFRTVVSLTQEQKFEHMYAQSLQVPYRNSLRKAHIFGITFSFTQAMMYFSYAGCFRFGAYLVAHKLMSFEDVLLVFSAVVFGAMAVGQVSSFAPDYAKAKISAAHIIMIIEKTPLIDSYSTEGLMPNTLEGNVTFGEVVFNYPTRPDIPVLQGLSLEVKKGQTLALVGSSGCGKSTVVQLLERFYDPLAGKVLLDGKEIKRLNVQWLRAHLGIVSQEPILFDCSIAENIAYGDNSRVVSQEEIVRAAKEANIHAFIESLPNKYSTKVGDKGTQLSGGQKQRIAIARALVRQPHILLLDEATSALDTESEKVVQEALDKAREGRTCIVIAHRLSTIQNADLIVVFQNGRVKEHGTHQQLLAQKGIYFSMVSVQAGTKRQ
# [2] = circadian clock period modulators, cell-based, LOPAC library, luminescence reporter (AID 2774; call rule not given here;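 note: values are relative to mean of DMSO wells on each plate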); settings: circadian reporter cells, at 7 µM, actives lie on both sides
# [3] = test system: Hepatitis C virus NS3 helicase; assay: HCV NS3 helicase inhibitors, primary screen, biochemical, fluorescence polarization, LOPAC1280 library (AID 687035; in the data active = inhibition above about 37%); settings: Purified HCV NS3 helicase, Cy5-dT15 ssDNA binding fluorescence polarization; stronger effect = higher value; concentration not given here
# [4] = Cy5 fluorescence quenching or enhancement artefacts, artefact control for HCV NS3 helicase inhibitor project, biochemical, LOPAC1280 (AID 687037; call rule not given here); settings: Cy5-DNA-NS3h complex fluorescence interference counterscreen
# [5] = test system: Aerobactin synthetase IucA (Klebsiella pneumoniae); assay: IucA aerobactin synthetase inhibitors, biochemical, Tocris library, absorbance (AID 1345561; call rule not given here;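 note: 100% = enzyme without compound and 0% = no enzyme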); settings: purified IucA enzyme assay, absorbance (OD) read-out; stronger effect = lower value;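 tested at 8 µM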
# [6] = growth inhibition of DIPG glioma cells, dose response, cell-based, JHH-DIPG-1, MIPE4.0, CellTiter-Glo, qHTS (AID 1347062; cut-off not given, nearly all actives have AC50 up to about 27 µM;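 for AC50: cells exposed to compound for two days before readout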); settings: JHH-DIPG-1 viability, CellTiter-Glo ATP luminescence
# [7] = viability loss in pontine glioma line – cell-based, SU-DIPG-XXV, MIPE5.0, CellTiter-Glo, qHTS, dose response (AID 1347065; cut-off not given, nearly all actives have AC50 up to about 26 µM;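 note: cells exposed to compound for 48 hours before ATP readout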); settings: CellTiter-Glo ATP luminescence
# [8] = SU-DIPG-VI glioma cell viability, MIPE4.0 library, CellTiter-Glo luminescence, qHTS (AID 1347066; cut-off not given, nearly all actives have AC50 up to about 30 µM;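 note: cells exposed to compound for 48 hours before readout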); settings: CellTiter-Glo ATP luminescence
# [9] = SU-DIPG-XXV glioma cell viability, MIPE5.0 library, qHTS (AID 1347068; cut-off not given, nearly all actives have IC50 up to about 30 µM;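 for IC50: cells exposed to compound for 48 hours before viability readout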)
# [10] = phospholipid biosynthesis inhibitors in animal cells, primary screen, cell-based, LOPAC library, screen 4 (AID 1347384; call rule not given here); settings: phospholipid biosynthesis inhibition screen, at 10 µM
# [11] = growth inhibition of DIPG glioma cells, dose response, cell-based, SU-DIPG-XVII, MIPE5.0, CellTiter-Glo, qHTS (AID 1347060; cut-off not given, nearly all actives have AC50 up to about 26 µM;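 for AC50: cells exposed to compound for 48 hours before viability readout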); settings: SU-DIPG-XVII viability, CellTiter-Glo ATP luminescence
# [12] = growth inhibition of DIPG glioma cells, dose response, cell-based, SU-DIPG-XIII, MIPE5.0, CellTiter-Glo, qHTS (AID 1347064; cut-off not given, nearly all actives have AC50 up to about 23 µM;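 for AC50: cells exposed to compound for 48 hours before the viability read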); settings: SU-DIPG-XIII viability, CellTiter-Glo ATP luminescence
# [13] = JHH-DIPG-1 glioma cell viability, MIPE5.0 library, CellTiter-Glo luminescence, qHTS (AID 1347067; cut-off not given, nearly all actives have AC50 up to about 26 µM;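 note: cells exposed to compound for 48 hours before readout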); settings: JHH-DIPG-1 glioma viability, CellTiter-Glo ATP luminescence
# [14] = growth inhibition of DIPG glioma cells, dose response, cell-based, SU-DIPG-XIII, MIPE4.0, CellTiter-Glo, qHTS (AID 1347061; cut-off not given, nearly all actives have AC50 up to about 37 µM;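 note: cells exposed to compound for 48 hours before readout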); settings: SU-DIPG-XIII viability, CellTiter-Glo ATP luminescence
# [15] = growth inhibition of DIPG glioma cells, dose response, cell-based, SU-DIPG-IV, MIPE4.0, CellTiter-Glo, qHTS (AID 1347063; cut-off not given, nearly all actives have AC50 up to about 30 µM;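 note: compound exposure lasted 48 hours before the viability readout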); settings: SU-DIPG-IV viability, CellTiter-Glo ATP luminescence
# [16] = reducers of polyQ inclusions in PC12 cells, cell-based, NGF-treated PC12, GFPQ80 (AID 1614); settings: PC12 NGF-treated GFP-polyQ80 inclusion reduction;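 note: lower means fewer inclusions and 0 means no inclusions at all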
# [17] = LFS_MB_P medulloblastoma growth inhibition, cell-based, chromothripsis tumors, cisplatin or BGB combos (AID 1671449; in the data active = inhibition above about 80%;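 note: cells exposed for 96 hours; 0% = vehicle DMSO and 100% = killing by high DMSO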); settings: LFS_MB_P medulloblastoma cells
# [18] = ICB984 medulloblastoma cell growth inhibition, synergistic combos for chromothripsis tumors, cisplatin or BGB combos (AID 1671451; call rule not given here;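 note: cells exposed for 96 hours before readout; 0% = vehicle DMSO and 100% = killing by high DMSO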); settings: ICB984 medulloblastoma cells, drug combinations, stronger effect = higher value
# [19] = ovarian cancer cell viability with rucaparib, profiling panel, oncology-focused library, rucaparib conditional (AID 1508598); settings: patient-derived ovarian cancer cells, CellTiter-Glo viability, 144 h, stronger effect = lower value
# [20] = modifiers of HSF1 nuclear foci, imaging, Selleck Cancer Library (AID 1347162; in the data active = plate-normalised HSF1 focus index below about 0.46); settings: human cells, at 10 µM; SSMD: measured here: HSF1 foci SSMD mean; cell count: measured here: cell number; plate-normalised HSF1 focus index: stronger effect = lower value
smiles,measurement,setting,value
CNCCCC12CCC(c3ccccc31)c1ccccc12,fluorescence slope change,[1],137% (active)
same,period change,[2],2.03 h (inactive)
same,inhibition,[3],-6% (inactive)
same,fluorescence ratio (interference),[4],0.9 (inactive)
same,remaining activity,[5],112% (inactive)
same,AC50,[6],20.9 µM (active)
same,AC50,[7],23.5 µM (active)
same,outcome,[8],inactive
same,outcome,[9],inactive
same,outcome,[10],inactive
CC1(C)O[C@@H]2C[C@H]3[C@@H]4C[C@H](F)C5=CC(=O)C=C[C@]5(C)[C@H]4[C@@H](O)C[C@]3(C)[C@]2(C(=O)CO)O1,fluorescence slope change,[1],24.8% (inactive)
same,outcome,[11],inactive
same,outcome,[12],inactive
same,outcome,[7],inactive
same,outcome,[13],inactive
same,outcome,[9],inactive
CCCCc1oc2ccccc2c1C(=O)c1cc(I)c(OCCN(CC)CC)c(I)c1,period change,[2],0.145 h (inactive)
same,inhibition,[3],0% (inactive)
same,fluorescence ratio (interference),[4],0.9 (inactive)
same,AC50,[11],13.2 µM (active)
same,AC50,[14],7.43 µM (active)
same,AC50,[6],23.5 µM (active)
same,AC50,[15],1.05 µM (active)
same,AC50,[12],13.2 µM (active)
same,AC50,[8],23.5 µM (active)
same,AC50,[13],16.6 µM (active)
same,IC50,[9],23.5 µM (active)
same,outcome,[10],inactive
CCn1cc(C(=O)O)c(=O)c2cc(F)c(N3CCNCC3)cc21,fluorescence slope change,[1],98.4% (active)
same,inclusion score,[16],2
same,outcome,[14],inactive
same,outcome,[6],inactive
same,outcome,[12],inactive
same,outcome,[7],inactive
same,outcome,[8],inactive
same,outcome,[9],inactive
same,inhibition,"[17]; at 0.5 µM, stronger effect = higher value",7.63% (inactive)
same,inhibition,"[17]; measured here: combination with BGB IC20, at 0.005 µM",-17.9%
same,inhibition,"[17]; measured here: combination with BGB IC40, at 0.005 µM",-10.9%
same,inhibition,"[17]; measured here: combination with BGB IC40, at 0.05 µM",-0.516%
same,inhibition,"[17]; measured here: combination with cisplatin, at 0.5 µM, stronger effect = higher value",9.32%
same,inhibition,"[17]; measured here: combination with cisplatin, at 5 µM, stronger effect = higher value",-19.2%
same,inhibition,"[18]; BGB IC20 combo, at 0.005 µM",-26.7%
same,inhibition,"[18]; BGB IC40 combo, at 0.005 µM",-18.2%
same,inhibition,"[18]; BGB IC40 combo, at 0.05 µM",-41.7%
same,inhibition,[18]; at 0.5 µM,-9.23% (inactive)
same,inhibition,"[18]; cisplatin combo, at 0.05 µM",-41.7%
same,inhibition,"[18]; cisplatin combo, at 0.5 µM",-13%
same,inhibition,"[18]; cisplatin combo, at 5 µM",-17.2%
same,inhibition,"[18]; measured here: 5 uM single agent, at 5 µM",-7.24%
CCN(CC)C(=S)SSC(=S)N(CC)CC,fluorescence slope change,[1],81.8% (active)
same,period change,[2],-0.07 h (inactive)
same,inhibition,[3],-3% (inactive)
same,fluorescence ratio (interference),[4],1 (inactive)
same,AC50,[11],0.934 µM (active)
same,AC50,[14],0.0105 µM (active)
same,AC50,[6],0.00935 µM (active)
same,AC50,[15],0.0209 µM (active)
same,AC50,[12],0.934 µM (active)
same,AC50,[7],0.833 µM (active)
same,AC50,[8],0.00372 µM (active)
same,AC50,[13],0.934 µM (active)
same,outcome,[9],inactive
same,outcome,[10],inactive
same,viability,"[19]; at 0.000305 µM, OCI-C5x cells, with rucaparib 10 µM, 100% = cells with rucaparib alone",117% (inactive)
same,viability,"[19]; at 0.000305 µM, OCI-C5x cells, without rucaparib",126% (inactive)
same,viability,"[19]; at 0.000305 µM, OCI-P5x cells, with rucaparib 20 µM, 100% = cells with rucaparib alone",78.8% (active)
same,viability,"[19]; at 0.000305 µM, OCI-P5x cells, without rucaparib",89.7% (active)
same,viability,"[19]; at 0.00122 µM, OCI-C5x cells, with rucaparib 10 µM, 100% = cells with rucaparib alone",122% (inactive)
same,viability,"[19]; at 0.00122 µM, OCI-C5x cells, without rucaparib",146% (inactive)
same,viability,"[19]; at 0.00122 µM, OCI-P5x cells, with rucaparib 20 µM, 100% = cells with rucaparib alone",76.6% (active)
same,viability,"[19]; at 0.00122 µM, OCI-P5x cells, without rucaparib",90.8% (active)
same,viability,"[19]; at 0.00488 µM, OCI-C5x cells, with rucaparib 10 µM, 100% = cells with rucaparib alone",117% (inactive)
same,viability,"[19]; at 0.00488 µM, OCI-C5x cells, without rucaparib",130% (inactive)
same,viability,"[19]; at 0.00488 µM, OCI-P5x cells, with rucaparib 20 µM, 100% = cells with rucaparib alone",75.9% (active)
same,viability,"[19]; at 0.00488 µM, OCI-P5x cells, without rucaparib",86.5% (active)
same,viability,"[19]; at 0.0195 µM, OCI-C5x cells, with rucaparib 10 µM, 100% = cells with rucaparib alone",128% (inactive)
same,viability,"[19]; at 0.0195 µM, OCI-C5x cells, without rucaparib",126% (inactive)
same,viability,"[19]; at 0.0195 µM, OCI-P5x cells, with rucaparib 20 µM, 100% = cells with rucaparib alone",74.6% (active)
same,viability,"[19]; at 0.0195 µM, OCI-P5x cells, without rucaparib",78.5% (active)
same,viability,"[19]; at 0.0781 µM, OCI-C5x cells, with rucaparib 10 µM, 100% = cells with rucaparib alone",120% (inactive)
same,viability,"[19]; at 0.0781 µM, OCI-C5x cells, without rucaparib",120% (inactive)
same,viability,"[19]; at 0.0781 µM, OCI-P5x cells, with rucaparib 20 µM, 100% = cells with rucaparib alone",104% (inactive)
same,viability,"[19]; at 0.0781 µM, OCI-P5x cells, without rucaparib",131% (inactive)
same,viability,"[19]; at 0.313 µM, OCI-C5x cells, with rucaparib 10 µM, 100% = cells with rucaparib alone",135% (inactive)
same,viability,"[19]; at 0.313 µM, OCI-C5x cells, without rucaparib",136% (inactive)
same,viability,"[19]; at 0.313 µM, OCI-P5x cells, with rucaparib 20 µM, 100% = cells with rucaparib alone",102% (inactive)
same,viability,"[19]; at 0.313 µM, OCI-P5x cells, without rucaparib",129% (inactive)
same,viability,"[19]; at 1.25 µM, OCI-C5x cells, with rucaparib 10 µM, 100% = cells with rucaparib alone",121% (inactive)
same,viability,"[19]; at 1.25 µM, OCI-C5x cells, without rucaparib",135% (inactive)
same,viability,"[19]; at 1.25 µM, OCI-P5x cells, with rucaparib 20 µM, 100% = cells with rucaparib alone",103% (inactive)
same,viability,"[19]; at 1.25 µM, OCI-P5x cells, without rucaparib",116% (inactive)
same,viability,"[19]; at 5 µM, OCI-C5x cells, with rucaparib 10 µM, 100% = cells with rucaparib alone",113% (inactive)
same,viability,"[19]; at 5 µM, OCI-C5x cells, without rucaparib",129% (inactive)
same,viability,"[19]; at 5 µM, OCI-P5x cells, with rucaparib 20 µM, 100% = cells with rucaparib alone",110% (inactive)
same,viability,"[19]; at 5 µM, OCI-P5x cells, without rucaparib",120% (inactive)
O=C(c1ccccc1)c1ccc2n1CCC2C(=O)O (stereo unspecified),inclusion score,[16],2
same,period change,[2],-0.025 h (inactive)
same,inhibition,[3],-3% (inactive)
same,fluorescence ratio (interference),[4],1 (inactive)
same,outcome,[11],inactive
same,AC50,[14],8.33 µM (active)
same,outcome,[6],inactive
same,outcome,[15],inactive
same,outcome,[12],inactive
same,outcome,[7],inactive
same,outcome,[8],inactive
same,outcome,[13],inactive
same,outcome,[9],inactive
same,outcome,[10],inactive
C[C@@H]1C[C@H]2[C@@H]3CCC4=CC(=O)C=C[C@]4(C)[C@@]3(F)[C@@H](O)C[C@]2(C)[C@@]1(O)C(=O)CO,outcome,[11],inactive
same,outcome,[12],inactive
same,outcome,[7],inactive
same,outcome,[13],inactive
same,outcome,[9],inactive
same,SSMD,[20],1.52
same,cell count,[20],6940
same,plate-normalised HSF1 focus index,[20],1.08 (inactive)
CC(=O)O[C@]1(C(C)=O)CC[C@H]2[C@@H]3C=C(C)C4=CC(=O)CC[C@]4(C)[C@H]3CC[C@@]21C,AC50,[6],11.8 µM (active)
same,AC50,[15],8.33 µM (active)
same,outcome,[12],inactive
same,outcome,[8],inactive
same,outcome,[9],inactive
same,SSMD,[20],0.639
same,cell count,[20],7050
same,plate-normalised HSF1 focus index,[20],1.04 (inactive)
CN1CCN(CCCN2c3ccccc3Sc3ccc(C(F)(F)F)cc32)CC1,fluorescence slope change,[1],134% (active)
same,period change,[2],0.025 h (inactive)
same,inhibition,[3],-6% (inactive)
same,fluorescence ratio (interference),[4],0.9 (inactive)
same,AC50,[14],18.7 µM (active)
same,outcome,[6],inactive
same,AC50,[7],18.6 µM (active)
same,outcome,[8],inactive
same,AC50,[13],23.5 µM (active)
same,outcome,[10],inactive
CCN(CC)CC(=O)Nc1c(C)cccc1C,inclusion score,[16],2
same,period change,[2],-0.265 h (inactive)
same,inhibition,[3],-3% (inactive)
same,fluorescence ratio (interference),[4],1 (inactive)
same,outcome,[10],inactive
